Source: PubChem BioAssay AID1626 (SRMLSC, 2009)
Among all 220,000 compounds or so, about 2,000 (0.91%) were called active. Not shown: some 2% with an inconclusive outcome. Not all results are given here. Potency and affinity values are given separately. Values without a mark were called inactive. Cut-off read from the data, not from the text of the source: inconclusive = inhibition above about 80% without an active follow-up result; inactive = below that; test concentration not stated here.

Assay: M. tuberculosis H37Rv growth inhibitors, H37Rv strain (AID 1626);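 note: bacteria incubated seven days before Alamar blue readout; 0% = bacteria only wells and 100% = bacteria with antibiotic wells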
Details: stronger effect = higher value, concentration not given here

Structure (SMILES)	inhibition [%]
Cc1ccc(NC(=O)c2cc(NC(=O)C3CC=CCC3C(=O)O)ccc2N2CCOCC2)cc1Cl (centres undefined)	-6.7
CCn1c(CNC(=O)c2ccccc2)nc2ccccc21	-6.06
O=C(Nc1nc2ccccc2n1CCN1CCCC1)c1ccc(Cl)cc1	58.7
CC(C)NC(=O)c1cccc(Cn2cc(Cl)cn2)c1	-2.76
Cn1c(NC(=O)c2cccc(Cn3cc(Cl)cn3)c2)nc2ccccc21	84.7
CN(C)CCn1c(NC(=O)c2ccc(Cl)cc2)nc2ccccc21	65.2
CC(=O)Nc1nc2ccccc2n1CCN1CCOCC1	-6.15
CCn1c(NC(C)=O)nc2ccccc21	2.94
CCN(CC)CCn1c(NC(=O)c2ccc(Cl)cc2)nc2ccccc21	57.6
Cc1c(C(=O)N/N=C/c2ccc(N3CCOCC3)cc2)nc2ccccn12	3.49
CC(c1ccccc1)c1nnc(NC(=O)c2ccc3c(c2)OCO3)s1 (centres undefined)	6.54
O=C(OCCN1C(=O)c2ccccc2C1=O)C1CCN(S(=O)(=O)c2cccs2)CC1	-5.04
CCCCNC(=O)N1CCN(C/C=C/c2ccccc2)CC1	5.68
O=C(c1ccc(C(F)(F)F)cc1)N1CCCCC1	-0.08
Fc1cccc(NC(=S)NCc2cccnc2)c1	21.1
O=c1c2cc(-c3ccccc3)sc2nc2n1N=C(c1ccccc1)CS2	10.6
CCCCN(CCCC)Cc1cc2ccccc2c2c1COC2	4.07
CCCn1c(Nc2ccccc2C)nc2ccccc21	-8.39
CCCn1c(C(C)NC(=O)c2ccccc2)nc2ccccc21 (centres undefined)	0.32
CCCn1c(NCCO)nc2ccccc21	-2.95
CCCn1c(CNC(=O)c2ccccc2)nc2ccccc21	-0.92
CCn1c(C(C)NC(=O)c2cccs2)nc2ccccc21 (centres undefined)	2.83

Structure (SMILES)	inhibition [%]
CCn1c(CCCNC(=O)c2cccs2)nc2ccccc21	-2.25
CCCn1c(Nc2nc3ccccc3n2C)nc2ccccc21	2.56
CCCn1c(NC(=S)Nc2ccccc2)nc2ccccc21	7.73
Cc1onc(-c2ccccc2Cl)c1C(=O)N1C=CC(C(F)(F)Cl)=NCC1	1.09
O=C(NCc1ccc(Cl)cc1)c1cc(-c2cccs2)on1	-1.76
Cc1cccc(SCC(=O)Nc2ccccc2[N+](=O)[O-])c1	7.5
COc1ccc(N=C2S/C(=C\c3ccc(OCC(=O)O)cc3)C(=O)N2CCc2c[nH]c3ccccc23)cc1	-4.37
Cc1ccc(C)c(CN2C(=O)COc3ccc(C(=O)c4ccccc4C(=O)O)cc32)c1	15.8
CCN(CC)S(=O)(=O)c1cccc(NC(=O)COC(=O)CNC(=O)c2cccc(F)c2)c1	-4.29
Cc1ccccc1NS(=O)(=O)c1cc(C(=O)NCc2ccco2)ccc1C	-1.94
COc1cc(NC(=O)CSc2nnc(C)s2)cc(OC)c1OC	0.33
CCn1cc(Cl)c(C(=O)Nc2nc3ccccc3n2CCN2CCCCC2)n1	3.91
CCn1c(NC(=O)Nc2ccccc2OC)nc2ccccc21	81.5
Cc1ccc(-c2nc(C(F)(F)F)cc(=O)[nH]2)cc1	-0.92
CCOC(=O)c1c(NC(=O)c2nn(CC)cc2Br)c(C#N)cn1-c1ccccc1	-6
CCOC(=O)N1CCC(N2CCCC(C(=O)c3cccc(OC)c3)C2)CC1 (centres undefined)	0.16
COc1ccc(O)c(CN2CCCC(C(=O)c3ccccc3SC)C2)c1 (centres undefined)	-3.14
COc1ccc(OC)c(CN2CCCC(C(=O)c3ccccc3SC)C2)c1 (centres undefined)	5
CC(C)Oc1cccc(C(=O)C2CCCN(Cc3ccon3)C2)c1 (centres undefined)	5.09
CCn1ccnc1CN1CCCC(C(=O)c2cc(C)c(OC)c(C)c2)C1 (centres undefined)	9.37
CCOC(=O)N1CCC(N2CCCC(C(=O)c3cc(C)c(OC)c(C)c3)C2)CC1 (centres undefined)	-0.88
CCn1ccnc1CN1CCCC(C(=O)c2ccc(OC)cc2OC)C1 (centres undefined)	-1.43

Structure (SMILES)	inhibition [%]
Cc1ncc(CN2CCCC(C(=O)c3cccc(OC(C)C)c3)C2)s1 (centres undefined)	-0.24
c1ccc(-c2cnc(SCCN3CCOCC3)n2CC2CCCO2)cc1 (centres undefined)	4.09
CCN(CC)C(=O)C(=O)c1cccn1-c1c(Cl)cccc1C#N	-1.07
NC(=O)c1cn(-c2ccccc2)nc1-c1cccnc1	-9.42
CC1CC(=O)N(CC(=O)NCc2ccco2)c2ccccc2S1 (centres undefined)	-7.83
O=C(CCc1nnc(CCc2c[nH]c3ccccc23)o1)NC1CCC1	-2.04
COc1ccc(NC(=O)c2ccccc2[N+](=O)[O-])cc1	-5.35
Cc1c(C(=O)NCCCn2ccnc2)oc2ccccc12	3
CCc1ccc(/C=N/NC(=O)c2cc(C)on2)s1	4.86
CC(C)CCNC(=O)CCSCCC(=O)NCCC(C)C	-5.9
COc1ccc(C(=O)C2CCCN(Cc3cnc(C)s3)C2)cc1OC (centres undefined)	-7.69
Cc1cccc(CN2CCCC(C(=O)c3ccc4c(c3)OCO4)C2)n1 (centres undefined)	9.77
COc1ccc(C(=O)C2CCCN(Cc3cccc(C)n3)C2)c(OC)c1 (centres undefined)	-9.04
COc1c(C)cc(C(=O)C2CCCN(Cc3ccccn3)C2)cc1C (centres undefined)	52.1
COc1cccc(C(=O)C2CCCN(Cc3cccc(C)n3)C2)c1 (centres undefined)	6.54
COc1ccc(C(=O)C2CCCN(Cc3cnc(C)s3)C2)c(OC)c1 (centres undefined)	1.52
Cc1cccc(-n2ncc3c(Nc4ccc(F)cc4)ncnc32)c1	8.29
COc1ccc(N2C(=O)c3ccccc3S2(=O)=O)cc1	-3.28
COc1ccc(CN2CN=C(Nc3nc4ccccc4s3)NC2)cc1	-0.93
CCNC(=S)N/N=C/c1ccc(OCCOc2ccccc2C)cc1	-4.17
